Measurements taken from PubChem BioAssay AID488932 (Broad Institute, 2010).
Potency and affinity values are given separately. The source made the active and inactive calls.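 How the source made its calls: active means growth signal falls, with fitted half-maximal dose at most ten times the top valid dose; inconclusive means flat curve with a partial drop, or a poorly fitting curve; inactive means the rest, including compounds that raise signal.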

Experiment: single-agent toxicity toward C. albicans – CaCi-2 strain, no fluconazole, dry powder, set 4, counter-screen for reversing antifungal drug resistance, dose response (AID 488932)

Structure (SMILES)	outcome
O=C(c1ccc(Cl)cc1)N1CCN(c2ccncc2)CC1	inactive
O=C(c1cccc(Cl)c1)N1CCN(c2ccnc3cc(Cl)ccc23)CC1	inactive
Clc1ccc2c(N3CCNCC3)ccnc2c1	inactive
O=C(c1ccc(Cl)cc1)N1CCN(c2ncccn2)CC1	inactive
O=C(C1CC1)N1CCN(c2ccnc3cc(Cl)ccc23)CC1	inactive
Cc1cc(N2CCN(C(=O)c3ccc(Cl)cc3)CC2)c2ccccc2n1	inactive
O=C(C1CCC1)N1CCN(c2ccnc3cc(Cl)ccc23)CC1	inactive
O=C(c1ccc(Cl)cc1)N1CCN(c2ccc(Cl)cc2)CC1	inactive
O=C(c1ccccc1Cl)N1CCN(c2ccnc3cc(Cl)ccc23)CC1	inactive
O=C(c1ccc(Cl)cc1)N1CCN(c2ccnc3ccccc23)CC1	inactive
O=S(=O)(c1ccc(Cl)cc1)N1CCN(c2ccnc3cc(Cl)ccc23)CC1	inactive
O=C(c1ccc(Cl)cn1)N1CCN(c2ccnc3cc(Cl)ccc23)CC1	inactive
O=C(c1ccc(Cl)cc1)N1CCN(c2cc(C(F)(F)F)nc3ccccc23)CC1	inactive
O=C(c1ccc(Cl)cc1)N1CCN(c2nc3ccccc3s2)CC1	inactive
COc1cccc2c(N3CCN(C(=O)c4ccc(Cl)cc4)CC3)cc(C)nc12	inactive
O=C(c1ccc(Cl)cc1)N1CCNCC1	inactive
O=C(C1CCCC1)N1CCN(c2ccnc3cc(Cl)ccc23)CC1	inactive
COc1ccc(C(=O)N2CCN(c3ccnc4cc(Cl)ccc34)CC2)cc1	inactive
Cc1cc(N2CCN(C(=O)c3ccc(Cl)cc3)CC2)c2ccc(F)cc2n1	inactive
CC(C)C(=O)N1CCN(c2ccnc3cc(Cl)ccc23)CC1	inactive
O=C(c1ccc(Cl)cc1)N1CCN(c2ncnc3ccccc23)CC1	inactive
O=C(Nc1ccc(Cl)cc1)N1CCN(c2ccnc3cc(Cl)ccc23)CC1	inactive
